Measured values published in the supplement of paper PMC3334620.
Over roughly 33,000 sequences, “E-score (-0.5 to 0.5)” has its median near -0.04; the highest 2% begin near 0.36. Shown is part of a subset that was picked to be rich in the highest values.

Each sequence was assayed against T1, Hmlalpha2 (UniProt P0CY09) (assay: PBM E-score (8-mer binding enrichment) (E-score (-0.5 to 0.5)); higher = stronger / more preferred TF binding). Conditions: protein concentration: 200 nM; construct: GST-full length.
T1 sequence: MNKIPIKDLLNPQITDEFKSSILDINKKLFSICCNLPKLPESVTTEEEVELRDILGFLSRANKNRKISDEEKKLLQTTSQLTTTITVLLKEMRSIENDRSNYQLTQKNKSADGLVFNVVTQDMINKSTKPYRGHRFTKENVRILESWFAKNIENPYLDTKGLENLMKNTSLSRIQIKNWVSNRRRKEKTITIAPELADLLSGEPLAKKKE
Procedure, shortened: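 Yeast transcription factors carrying a GST tag, as full-length proteins or DNA-binding domains, were produced by PURExpress in vitro transcription/translation. About 100-200 nM protein was applied to universal all-10-mer Agilent arrays, double-stranded by primer extension on fresh or once-stripped slides. Bound protein was detected with fluorescent anti-GST, and scans were normalised with masliner. The Universal PBM Analysis Suite gave each ungapped eight-base word, pooled with its reverse complement, an E-score, a modified Wilcoxon-Mann-Whitney statistic.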

Row | Sequence | PBM E-score
1 | ATTAAACA | 0.322
2 | ACACACGG | 0.277
3 | AGATGTTA | 0.201
4 | ATTGGTAG | 0.0446
5 | CTATGAAG | -0.149
6 | GATGTTAA | 0.383
7 | AGTCGCGA | -0.0755
8 | AATACAGC | 0.0849
9 | GGTACACA | 0.246
10 | GATGTCAA | 0.194
11 | GGCATGTA | 0.439
12 | AATACGCG | 0.399
13 | CAACACGA | 0.419
14 | ACATATGG | 0.104
15 | GCGTAGAA | 0.313
16 | ACTCGACA | 0.203
17 | TACTATAA | 0.171
18 | GATACGCA | 0.144
19 | ACGAGGAA | 0.0596
20 | ATGTTAAT | 0.447
21 | CAACATAC | 0.303
22 | GTTACAGA | 0.0217
23 | ATTGTAAG | 0.0623
24 | GTGTAAAC | 0.474
25 | ATCTGTGG | -0.267

Row | Sequence | PBM E-score
26 | ACGTGTCA | 0.392
27 | AGTGTTAA | 0.374
28 | CGATTACC | -0.0336
29 | GCTCTCCC | -0.266
30 | AGAACATA | 0.248
31 | AATCTCCA | 0.042
32 | CAACAAGA | 0.225
33 | CCACAACA | 0.0233
34 | AGATGTAG | 0.094
35 | CCTACATA | 0.13
36 | CTTCAACA | 0.341
37 | AATAACAA | 0.267
38 | GGAATACC | -0.0768
39 | CTGGAACC | -0.109
40 | CGTAATCA | 0.367
41 | GAACATGA | 0.31
42 | GCAGCTCA | -0.181
43 | AATTACAG | 0.307
44 | ATACACTC | 0.185
45 | TCTTTAAA | 0.0801
46 | AACATGTC | 0.333
47 | CCGGACCG | -0.303
48 | AAACATCT | 0.202
49 | ACGACATC | 0.0415
50 | AGGAAGAC | -0.0908

Row | Sequence | PBM E-score
51 | ACATGGAG | 0.262
52 | CAACTAAA | 0.176
53 | CACGTTAG | 0.113
54 | AACTTCAC | 0.121
55 | CATTACAC | 0.474
56 | AATCGTGC | 0.151
57 | GTATGTGA | 0.199
58 | GCGCGTAC | 0.225
59 | CCCTATCG | -0.272
60 | CACGGCTC | -0.0568
61 | TACTCTCA | 0.103
62 | GCACATGA | 0.0937
63 | GGTCCCTA | -0.0695
64 | ATACATGG | 0.451
65 | GCGCACAC | -0.189
66 | GAATACGC | 0.357
67 | AACATGTG | 0.395
68 | CGACATAG | 0.139
69 | AAGTACAA | 0.199
70 | CAACACAC | 0.349
71 | CGCGTAAG | 0.369
72 | CCGTGTCG | 0.233
73 | GGTTAAAA | 0.28
74 | GCATGGCC | -0.0405
75 | CGTTAACA | 0.34

Row | Sequence | PBM E-score
76 | CATGTTGA | 0.477
77 | TAACATTA | 0.331
78 | CGTATACA | 0.377
79 | ACACCCAG | 0.0143
80 | CCGCATAC | 0.0261
81 | GGGTGTAA | 0.342
82 | CCGTGTTC | 0.328
83 | TGAATACA | 0.397
84 | AACACTAT | 0.231
85 | ACACGCAT | 0.388
86 | CTCGTGTA | 0.434
87 | CACACGGA | 0.0896
88 | CGCGTAAC | 0.342
89 | AAGAGTAC | 0.0432
90 | ACCGTGTC | 0.264
91 | ATCTCACC | -0.126
92 | CTCAACAC | 0.382
93 | CAATTACC | 0.0295
94 | GGATCCAA | -0.0601
95 | CGAGGCAA | 0.126
96 | AGGTGTTA | 0.256
97 | ATGTAGAC | 0.391
98 | GCACGCCC | -0.0771
99 | AAGTTAAT | 0.187
100 | AGGGGCCG | -0.365

Row | Sequence | PBM E-score
101 | AGCAACAC | 0.26
102 | ACCACGAC | -0.0364
103 | CAACCACG | 0.111
104 | ACACGGTC | 0.397
105 | AACTACGT | 0.186
106 | CATGTAGC | 0.344
107 | CTCAACAA | 0.302
108 | GCTACACA | 0.323
109 | GTGGGACA | -0.0285
110 | AGCTCCCA | -0.128
111 | ACATAACG | 0.368
112 | TCATGTAA | 0.482
113 | ACAACATG | 0.451
114 | CTACAGCC | -0.113
115 | CGGTGTTA | 0.253
116 | ATATGTTG | 0.346
117 | CACGTTGG | 0.109
118 | CATGTTTA | 0.437
119 | GCTGTCCA | -0.0572
120 | ATCCTGCA | -0.0119
121 | TATAACGA | 0.176
122 | AGTAACAT | 0.295
123 | ACACGGGA | 0.371
124 | ATAAAAAG | 0.19
125 | AAGTATCT | 0.0958

Row | Sequence | PBM E-score
126 | AATTCTTG | 0.12
127 | CACTGTTA | 0.0828
128 | TAACGCCA | 0.0809
129 | CTACGTAA | 0.318
130 | AAAGCGAC | 0.0782
131 | CTAGCAAG | -0.133
132 | ATTAGCGC | 0.0131
133 | ATGTAATG | 0.479
134 | CAGTGTTA | 0.212
135 | ACACAACT | 0.317
136 | GCACGCAC | -0.213
137 | ATACATAC | 0.386
138 | ATCTTCTA | -0.0325
139 | GTGTAGAA | 0.445
140 | ACATATAT | 0.27
141 | AGTATGCG | 0.0952
142 | GCCTTGTA | 0.33
143 | CCTATGAA | -0.065
144 | GGATAGGA | -0.212
145 | TTCTGAAA | 0.0341
146 | GAAATGTA | 0.0891
147 | TATACACA | 0.437
148 | GGCTTAAA | -0.0594
149 | TAATTATA | 0.245
150 | ATGTTTTA | 0.422

Row | Sequence | PBM E-score
151 | CGTGTTCA | 0.369
152 | CCACACAC | 0.0345
153 | AACTACAT | 0.392
154 | GATGAGCC | -0.213
155 | AATGTACG | 0.108
156 | ACACAGCC | 0.317
157 | GTACACAC | 0.357
158 | ATAGATTA | 0.151
159 | TATAAACA | 0.358
160 | GTATGTTA | 0.414
161 | ACCGAGGC | -0.359
162 | TCACACCA | -0.0124
163 | CAGATCCA | -0.0975
164 | GTTCTGCA | 0.104
165 | GCCTCTGA | -0.251
166 | AGATGTTC | 0.0875
167 | GGCAAAGA | -0.0294
168 | AAACCTCT | -0.08
169 | CCTGTTAC | 0.176
170 | CATGTAGG | 0.407
171 | TGTAACAA | 0.384
172 | AATACATT | 0.329
173 | CATTAGAG | -0.127
